The supplement of paper PMC9433436
± gives the standard deviation of the averaged measurements. Whole data set: some 4,100 sequences, median “relative kcat/Km (krel) vs genomic leader AAAGAU” near 1.7, cut for the highest 2% near 6.5. The full list was thinned out, with the highest values kept by preference.

Biological target: T1, E. coli RNase P holoenzyme (M1 P RNA + rnpA protein) (UniProt P0A7Y8)
T1 sequence: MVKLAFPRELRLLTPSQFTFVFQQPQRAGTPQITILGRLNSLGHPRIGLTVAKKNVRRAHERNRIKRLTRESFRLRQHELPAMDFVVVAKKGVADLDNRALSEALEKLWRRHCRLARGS
Assay: relative kcat/Km (krel) vs genomic leader AAAGAU (relative (reference leader = 1)); higher = faster RNase P cleavage
Experimental: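 HTS-Kin: a pool of ptRNA-Met (21C construct) with all 4096 combinations of 5' leader nucleotides N(-6) to N(-1) was processed in vitro by E. coli RNase P (P RNA + rnpA/C5 protein) under multiple-turnover conditions at 37 C, pH 8, 17.5 mM MgCl2. Residual substrate was Illumina-sequenced at several fractions reacted, and relative kcat/Km (krel) was computed by internal competition kinetics, calibrated to the genomic leader (AAAGAU = 1). The listed hexamer is the varied N(-6)..N(-1) leader (DNA letters), and it sits between a fixed 5' stem-loop flank (GCAUGCACGAAAGUGCGUGCUAUGAA) and the mature tRNA-Met starting GGCUACGUAGCUCAGUUGG. Two technical replicates are averaged.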

[1] = fraction of substrate reacted: ~9-10% (9.79% repeat 1, 9.1% repeat 2)
[2] = fraction of substrate reacted: ~13-16% (15.68% repeat 1, 13.17% repeat 2)
[3] = fraction of substrate reacted: ~26-29% (28.66% repeat 1, 26.4% repeat 2)

Sequence | relative kcat/Km [1] | relative kcat/Km [2] | relative kcat/Km [3]
GTCAGT | – | – | 2.53 ± 2.2
TCTTAT | 4.12 ± 1.9 | 5.44 ± 1.1 | 8.21 ± 3.5
GGGGCG | 0.268 ± 0.026 | – | 0.656 ± 0.0035
CCCTGC | 2.87 ± 1.4 | 3.39 ± 0.2 | 5.06 ± 1.6
TCCGAT | 2.34 ± 0.53 | 2.91 ± 1.4 | 4.01 ± 1.3
TGTCAC | 3.25 ± 2.2 | 4.8 ± 0.85 | 7.18 ± 3
CAAAAC | 1.4 ± 0.17 | 1.59 ± 0.4 | 2.51 ± 0.41
TGTTTA | 2.78 ± 0.84 | 3.23 ± 0.41 | 4.92 ± 2
ACAGCG | – | – | 1.17 ± 0.16
TTCTCA | 4.88 ± 2.1 | 5.74 ± 0.87 | 8.21 ± 3.6
GTCCTA | 3.11 ± 1.4 | 3.47 ± 0.34 | 4.9 ± 1.2
TCCGCC | 4.39 ± 0.68 | 5.9 ± 0.79 | 7.97 ± 3.5
ATCCTC | 3.86 ± 1.3 | 4.11 ± 1.6 | 4.92 ± 2
CTCATA | 3.84 ± 2.5 | 4.93 ± 0.27 | 6.23 ± 2.5
GGGCAA | – | 1 ± 0.65 | 1.5 ± 0.79
ACGTAT | 2.73 ± 1.2 | 3.73 ± 1.2 | 5 ± 1.8
GTCTGT | – | – | 2.58 ± 2
AATTAC | 3.5 ± 1.7 | 3.97 ± 0.31 | 5.32 ± 1.9
TTCATT | 4.9 ± 1.8 | 6.77 ± 1.4 | 9.68 ± 4.2
GGTCGC | 1.81 ± 0.88 | 2.0828 ± 0.002 | 3.37 ± 1.1
GTCATG | – | 1.48 ± 0.37 | 3.5 ± 0.91
GGAGCC | 1.22 ± 0.046 | 0.902 ± 0.094 | 1.3 ± 0.38
GTCAAC | 4.47 ± 1.7 | 5.05 ± 1.3 | 7.94 ± 3.1
TGGAGG | – | – | 0.887 ± 0.34
TTCCTC | 4.47 ± 1.9 | 5.25 ± 0.81 | 6.88 ± 2.5
GTCCTT | 3.67 ± 1 | 4.82 ± 0.56 | 7.02 ± 2.8

Sequence | relative kcat/Km [1] | relative kcat/Km [2] | relative kcat/Km [3]
TTAGTG | – | – | 0.934 ± 0.09
CTCCCT | 3 ± 0.57 | 3.57 ± 0.86 | 4.86 ± 2.1
CTATAC | 3.79 ± 0.8 | 3.82 ± 0.28 | 5.86 ± 1.7
TTCAGG | 1.31 ± 0.71 | 1.12 ± 0.87 | 2.76 ± 0.9
CTCCGC | 3.56 ± 0.068 | 4.98 ± 1.7 | 6.8 ± 2.7
GGCGAC | 2.53 ± 0.11 | 2.47 ± 1.2 | 4.08 ± 1.4
GCATAA | 1.89 ± 0.96 | 2 ± 0.52 | 3.04 ± 1.1
GGAGCT | 1.22 ± 0.62 | 0.705 ± 0.57 | 1.64 ± 0.58
AAGAAT | 2.06 ± 0.33 | 1.89 ± 0.36 | 3.17 ± 1.4
ATCTGG | 0.825 ± 0.53 | – | 1.46 ± 0.34
AGTTCG | – | 0.601 ± 0.24 | 1.95 ± 0.2
ATCCGG | – | 0.394 ± 0.063 | 0.881 ± 0.16
CAGCGC | 1.95 ± 0.83 | 1.4 ± 0.14 | 2.09 ± 0.64
GTATTT | 3.06 ± 2 | 3.71 ± 0.4 | 5.37 ± 1.9
AACTAG | 3.36 ± 2.5 | 2.8 ± 0.61 | 3.95 ± 1.3
ACTTAC | 3.88 ± 2.3 | 4.09 ± 0.096 | 5.29 ± 1.6
AACAAT | 1.84 ± 0.24 | 3.26 ± 0.41 | 4.49 ± 1.9
CTTTAT | 4.88 ± 2 | 5.78 ± 0.63 | 8.16 ± 3.3
GTCGGA | – | 1.67 ± 1.1 | 1.51 ± 1.2
AACCGC | 3.24 ± 0.86 | 3.02 ± 0.23 | 4.02 ± 0.71
CACCAG | 2.64 ± 2.5 | 1.93 ± 0.07 | 3.58 ± 1.1
CGTCCT | 2.14 ± 0.34 | 2.06 ± 0.17 | 3 ± 1.2
AACGTG | – | – | 0.741 ± 0.57
TTCGCA | 4.21 ± 0.84 | 6.08 ± 1.7 | 8.75 ± 3.8
TCCGAA | 5.05 ± 1.9 | 6.23 ± 1.9 | 9.05 ± 3.9
TCCTAA | 5.1 ± 1.9 | 6.12 ± 0.94 | 9.11 ± 3.3

Sequence | relative kcat/Km [1] | relative kcat/Km [2] | relative kcat/Km [3]
AGCCGC | 3.07 ± 1.3 | 2.5 ± 0.098 | 4.02 ± 1.1
GGGGAT | – | – | 1.93 ± 1.9
ATGACA | 1.94 ± 1.6 | 1.85 ± 0.61 | 2.06 ± 0.28
GCCCAT | 3.07 ± 2.2 | 3.36 ± 0.14 | 5.4 ± 1.5
GGTCAC | 2.53 ± 0.97 | 2.2 ± 0.29 | 3.14 ± 0.83
GACGCA | 3.33 ± 1.3 | 3.62 ± 0.97 | 5.24 ± 1.8
ATCCCG | 1.67 ± 1.4 | 0.83 ± 0.4 | 1.86 ± 0.023
CCCGAA | 2.83 ± 1.5 | 4.35 ± 1.8 | 6.76 ± 2.5
GTTTAT | 3.69 ± 0.5 | 5.18 ± 1.8 | 8 ± 3.7
AATTAT | 3.11 ± 0.81 | 4.75 ± 0.82 | 5.76 ± 2.3
CTCCTC | 3 ± 1.3 | 3.49 ± 0.19 | 4.95 ± 1.7
TATACC | 1.83 ± 0.44 | 2.35 ± 0.29 | 2.84 ± 1.4
GCCCAG | 0.499 ± 0.44 | 0.933 ± 0.79 | 3 ± 0.76
TTTTGC | 3.65 ± 1.3 | 4.42 ± 1.1 | 6.61 ± 2.8
ATTTAC | 4.31 ± 1.7 | 4.75 ± 0.58 | 6.43 ± 2.2
ACCAAA | 2.83 ± 2.3 | 3.55 ± 0.63 | 4.37 ± 0.92
AACCAT | 2.62 ± 1.1 | 2.62 ± 0.3 | 4.77 ± 2
GGCGCA | 1.73 ± 0.44 | 2 ± 1.2 | 3.02 ± 1.3
CCGTGC | 1.254 ± 0.0079 | 0.908 ± 0.54 | 1.84 ± 0.71
CACCTA | 2.32 ± 0.25 | 2.44 ± 0.4 | 3.68 ± 1.3
AACTAT | 3.41 ± 0.78 | 4.44 ± 0.83 | 6.43 ± 3.1
CGCTAC | 3.79 ± 0.67 | 4.78 ± 2.6 | 6.76 ± 2.8
CTCTGA | 4.13 ± 2 | 4.61 ± 0.58 | 6.63 ± 1.7
TAGCTT | 1.84 ± 0.3 | 2.04 ± 0.21 | 2.8 ± 1.2
TACTAG | 3.46 ± 2 | 3.248 ± 0.0033 | 5.53 ± 2
TCCCAT | 4.48 ± 2.4 | 5.74 ± 1 | 8.73 ± 3.7

Sequence | relative kcat/Km [1] | relative kcat/Km [2] | relative kcat/Km [3]
AACTCT | 2.76 ± 1.1 | 3.3 ± 0.76 | 4.39 ± 1.2
TGCCAA | 3.18 ± 1.1 | 2.55 ± 0.62 | 4.09 ± 1
TATCGA | 3.95 ± 1.2 | 4.7 ± 0.84 | 6.39 ± 2.6
AACTGA | 2.11 ± 1.8 | 1.88 ± 0.34 | 3.9 ± 0.84
ACTGTC | 1.77 ± 1.3 | 0.935 ± 0.31 | 1.12 ± 0.25
CAAATA | 2.33 ± 2.3 | 1.68 ± 0.092 | 1.78 ± 0.47
GACCTC | 2.41 ± 0.81 | 2.49 ± 0.041 | 3.63 ± 0.74
TCCCAC | 4.44 ± 1.1 | 5.53 ± 1.1 | 7.79 ± 3
TAATAT | 3.78 ± 1.4 | 5.05 ± 0.28 | 7.45 ± 3.4
TTTAAA | 3.37 ± 1.6 | 3.88 ± 0.2 | 5.35 ± 2.1
GTCCCC | 2.87 ± 2.5 | 4.17 ± 0.82 | 5.29 ± 1.4
TTCAGA | 5.95 ± 2.5 | 6.69 ± 1.9 | 10.5 ± 4.5
TACTGC | 3.83 ± 1.5 | 4.1 ± 0.86 | 5.96 ± 1.5
TGCTAT | 2.93 ± 0.94 | 2.69 ± 0.56 | 3.79 ± 1.5
TCCTCT | 3.55 ± 1.7 | 4.68 ± 1 | 6.72 ± 2.6
AACTGT | 0.625 ± 0.14 | 0.97 ± 0.59 | 0.608 ± 0.51
TTCCAA | 4.78 ± 1.8 | 6.03 ± 0.65 | 8.56 ± 3.5
TTTGCT | 0.76 ± 0.28 | 0.721 ± 0.56 | 0.983 ± 0.097
ATCAGC | 2.87 ± 0.62 | 3.75 ± 1 | 5.41 ± 1.6
GCTATC | 1.45 ± 0.98 | 0.842 ± 0.77 | 1.645 ± 0.013
CCCGCC | 2.78 ± 0.39 | 4.24 ± 2 | 4.94 ± 1.9
TTTCAA | 2.81 ± 1.9 | 2.95 ± 0.37 | 4.9 ± 2.3
CGTTAA | 3.62 ± 0.3 | 5.04 ± 1.6 | 7.04 ± 2.8
GTCAGA | 3.33 ± 0.28 | 5.57 ± 1.1 | 9.06 ± 3.4
CGCATT | 2.39 ± 0.24 | 2.95 ± 0.92 | 4.66 ± 2
TTATGC | 3.22 ± 0.63 | 4.29 ± 0.74 | 6.16 ± 2.8

Sequence | relative kcat/Km [1] | relative kcat/Km [2] | relative kcat/Km [3]
TTGCTA | 2.11 ± 1.3 | 1.43 ± 0.11 | 2.24 ± 0.7
CAGGAG | 0.78 ± 0.77 | – | 0.626 ± 0.52
TTCATG | 2 ± 2 | 2.08 ± 0.48 | 4.3 ± 1.5
ACCGGT | – | – | 1.78 ± 1.1
AGCCTA | 2.05 ± 0.87 | 1.97 ± 0.57 | 2.57 ± 0.69
CTCAAG | 2.69 ± 2 | 2.93 ± 1.3 | 4.67 ± 1.1
AGCTAC | 1.27 ± 0.29 | 3.3102 ± 0.0027 | 4.78 ± 1.9
TTGAGC | 1.16 ± 0.28 | 1.24 ± 0.71 | 1.47 ± 0.22
GTGAAC | 1.89 ± 0.25 | 2.27 ± 0.31 | 2.83 ± 0.88
GTTCAA | 2.59 ± 1.7 | 3.08 ± 0.83 | 4.21 ± 1.5
AGAGAG | – | – | 1.16 ± 0.33
GTCACA | 3.73 ± 1.8 | 4.78 ± 1.1 | 7.01 ± 2.5
CCTTCA | 1.71 ± 1.4 | 1.18 ± 0.065 | 1.84 ± 0.056
AGCAAT | 2.43 ± 0.54 | 2.33 ± 0.049 | 3.3 ± 1.1
TTCTTT | 4.38 ± 0.77 | 6.36 ± 1.2 | 8.65 ± 4
TCCACT | 2.76 ± 1.1 | 3.06 ± 0.4 | 4.72 ± 1.1
TTCTCC | 5.23 ± 2.1 | 6.12 ± 0.67 | 8.25 ± 3
TACATG | 0.765 ± 0.67 | 1.44 ± 0.13 | 3.16 ± 1.2
TACAGA | 4.52 ± 2 | 5.66 ± 0.35 | 8.3 ± 3
TTTATT | 2.77 ± 0.82 | 3.08 ± 0.42 | 4.5 ± 2.1
TCTAAG | 2.04 ± 1.6 | 1.47 ± 0.52 | 2.47 ± 0.27
TTGAGA | 2.45 ± 0.5 | 2.31 ± 0.38 | 3.09 ± 0.91
AGTGAA | 2.54 ± 0.25 | 2.23 ± 0.96 | 3.35 ± 1.5
CCTGGT | – | – | 2.47 ± 0.83
GCCCTC | 1.81 ± 0.28 | 2.28 ± 1.4 | 3.98 ± 1.6
GGCCTC | 1.28 ± 0.39 | 0.933 ± 0.5 | 1.94 ± 0.76
